Structures can show the parent of a compound that is named as a salt.
System: Vero E6 infected with SARS-CoV-2
Assay: inhibition of SARS-CoV-2 cytopathic effect; higher = more antiviral protection, active = above 15
Conditions: 48 h

Measured: inhibition of SARS-CoV-2 cytopathic effect

CCNC(=O)c1noc(-c2cc(C(C)C)c(O)cc2O)c1-c1ccc(CN2CCOCC2)cc1
inactive: 1 nM 0.97% | 8.33 nM -0.58% | 100 nM -1.84% | 833.33 nM 0.4% | 10000 nM -4.07%

O=c1[nH]c2ccc(Cl)cc2c(N[C@@H]2CN3CCC2CC3)c1-c1nc2ccccc2[nH]1
inactive: 1 nM 0.01% | 8.33 nM 0.79% | 100 nM -0.9% | 833.33 nM -5.44% | 10000 nM -15.4%

CN1C[C@@H]2C[C@H]1CN2c1cc2c(cc1F)c(=O)c(C(=O)O)cn2C1CC1 [danofloxacin]
inactive: 1 nM 0.88% | 8.33 nM -1.78% | 100 nM 0.43% | 833.33 nM 2.27% | 10000 nM 6.15%

CN(C)CC/C=C1/c2ccccc2COc2ccc(CC(=O)O)cc21 [Olopatadine hydrochloride (Opatanol)]
inactive: 1 nM 1.34% | 8.33 nM 1.55% | 100 nM 1.65% | 833.33 nM 6.26% | 10000 nM 0.26%

CC(C(=O)O)c1ccc(N2Cc3ccccc3C2=O)cc1 (stereo not given) [indoprofen]
inactive: 1 nM 0.91% | 8.33 nM 0.93% | 100 nM 0.86% | 833.33 nM 1.21% | 10000 nM 0.49%

CN1[C@@H]2CC[C@H]1C[C@@H](OC(=O)c1cc(Cl)cc(Cl)c1)C2 [bemesetron]
inactive: 1 nM -0.2% | 8.33 nM 0.56% | 100 nM 0.85% | 833.33 nM 0.1% | 10000 nM 2.26%

COC(=O)CC[C@@H]1N=C(c2ccccn2)c2cc(Br)ccc2-n2c(C)cnc21 [remimazolam]
inactive: 1 nM 0.83% | 8.33 nM 1.12% | 100 nM 2.32% | 833.33 nM 0.51% | 10000 nM -1.57%

c1ccc(-c2n[nH]cc2-c2ccnc3ccccc23)nc1
inactive: 1 nM 1.81% | 8.33 nM -0.93% | 100 nM -2.43% | 833.33 nM -2.05% | 10000 nM -1.69%

Cc1ccc(OC[C@@H](O)[C@H](C)NC(C)C)c2c1CCC2 (racemic)
inactive: 1 nM -1.05% | 8.33 nM -1.6% | 100 nM -1.43% | 833.33 nM -0.36% | 10000 nM -1.51%

C[C@]12C=CC(=O)C=C1CC[C@@H]1[C@@H]2[C@@H](O)C[C@@]2(C)[C@H]1CC[C@]2(O)C(=O)COP(=O)(O)O [prednisolone-sodium-phosphate]
inactive: 1 nM -6.31% | 8.33 nM -10% | 100 nM -8.54% | 833.33 nM -9.6% | 10000 nM -4.78%

COc1ccccc1OCC(O)COC(N)=O (stereo not given) [methocarbamol]
inactive: 1 nM -1.87% | 8.33 nM -0.67% | 100 nM -0.79% | 833.33 nM 2.32% | 10000 nM 1.06%

O=C(O[C@H]1CN2CCC1CC2)N(Cc1cc(F)c(F)c(F)c1)c1cccc(F)c1 [tarafenacin]
inactive: 1 nM 1.69% | 8.33 nM -0.35% | 100 nM 2.28% | 833.33 nM -1.46% | 10000 nM -7.54%

CCOc1ccc(Cc2nccc3cc(OCC)c(OCC)cc23)cc1OCC [ethaverine]
inactive: 1 nM -8.51% | 8.33 nM -11.9% | 100 nM -9.06% | 833.33 nM -7.91% | 10000 nM -8.28%

CCN(CCO)CCCOc1ccc2c(Nc3cc(CC(=O)Nc4cccc(F)c4)[nH]n3)ncnc2c1 [barasertib-HQPA]
inactive: 1 nM -1.93% | 8.33 nM -0.82% | 100 nM -3.04% | 833.33 nM -4.18% | 10000 nM -5.49%

COC(=O)C1=C(C)NC(C)=C(C(=O)OCCN2CCN(C(c3ccccc3)c3ccccc3)CC2)C1c1cccc([N+](=O)[O-])c1 (stereo not given) [manidipine]
inactive: 1 nM 1.55% | 8.33 nM 1.19% | 100 nM -0.02% | 833.33 nM 1.16% | 10000 nM -7.15%

CON(C)C(=O)[C@H](O)[C@H](Cc1ccccc1)NC(=O)c1cc2cc(Cl)ccc2[nH]1
inactive: 1 nM -0.47% | 8.33 nM 0.53% | 100 nM 1.7% | 833.33 nM 1.24% | 10000 nM 4.39%

CCc1cc2cc(OC)c(OC)cc2c(Cc2ccccc2)n1 [moxaverine]
inactive: 1 nM 3.28% | 8.33 nM 0.47% | 100 nM 0.44% | 833.33 nM 0.83% | 10000 nM 4.26%

Cc1ccc(-c2nn(C(C)(C)CNC(=O)c3ncccc3C)c3ncnc(N)c23)cc1 [WEHI-345-analog]
inactive: 1 nM 0.48% | 8.33 nM 1.39% | 100 nM -0.26% | 833.33 nM 0.47% | 10000 nM -2.28%
